Sampled rows, rich in hits. Any-hit rate of the full collection: about 0.97%.
MmCpn inh: Inhibitors of TCP-1 ring complex (TRiC) of Methanococcus maripaludis (MmCpn): qHTS. 0.031% of 330,000 active. Chaperonin Mm-Cpn (Methanococcus maripaludis). Potency, µM (series often up to 76.9 µM), inactives show at the top dose activity, negative = inhibition, hits mostly inhibitors. purified Mm-Cpn ATPase, ADP Transcreener TR-FRET; further: potency means the concentration at half of the fitted maximal effect; on the % scale 0 is the no-effect control and ±100 the full control effect; nearly all actives have a fitted effect of over 80% in size
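Measured: ADP formation by purified Mm-CPN. Conditions: 25 nM protein, 10 uM ATP, Tris pH 7.4 with Mg2+, K+ and DTT, 37°C for 30 min. Detection: Transcreener HTRF after 30 min at room temperature.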
MBNL1-CUG inh: qHTS Assay for Inhibitors of MBNL1-poly(CUG) RNA binding | Muscleblind-like protein 1 (Homo sapiens), Q9NR56 | TR-FRET MBNL1-His/biotin-(CUG)12 binding, 665/545 ratio | Potency, µM (doses to about 57.5 µM), for the others: at the top dose activity change, negative = inhibition, hits mostly inhibitors | 0.036% of 280,000 active; active means well fitted inhibition curve with a large enough effect in the signal ratio, with a control signal flat, not every such curve was filed as active; inconclusive means small, poorly fitted or top-dose-only effect, or effect the other way, or a change in a side signal; inactive means no such curve, though single readings can be large or run the other way; the % refers to the signal ratio; further: potency means the concentration at half of the fitted maximal effect; on the % scale 0 is the no-effect control and ±100 the full control effect
Target sequence (Q9NR56 whole entry, looked up): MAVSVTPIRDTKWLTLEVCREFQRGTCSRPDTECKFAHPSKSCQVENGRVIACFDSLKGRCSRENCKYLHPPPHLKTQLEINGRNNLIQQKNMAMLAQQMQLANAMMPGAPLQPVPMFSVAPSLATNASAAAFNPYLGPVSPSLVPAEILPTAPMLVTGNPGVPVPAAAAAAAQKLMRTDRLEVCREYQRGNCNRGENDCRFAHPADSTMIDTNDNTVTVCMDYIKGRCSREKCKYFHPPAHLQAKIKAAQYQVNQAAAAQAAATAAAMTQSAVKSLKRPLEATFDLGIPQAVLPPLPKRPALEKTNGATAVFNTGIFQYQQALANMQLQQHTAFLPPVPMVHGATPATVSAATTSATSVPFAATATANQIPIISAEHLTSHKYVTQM
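Compound titration spanned 92 nM–58 uM against the MBNL1-His/biotin-(CUG)12 complex. After 60 min at room temperature with 5 nM streptavidin-XL665 and 0.055 ng/ul terbium anti-His, ratiometric 665/545 nm emission (Ex 340 nm) normalized to controls.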
Epigenetic derep: Quantitative High-Throughput Screen for Regulators of Epigenetic Control; murine LDR cells, GFP reporter derepression, 30 h; 0.2% of 280,000 active; Potency, µM (series often up to 53.9 µM), for inactives: at the highest dose GFP activation, most hits filed as activators; AID 1865, 2009; further: potency means the concentration at half of the fitted maximal effect; % of control where 0% means no effect; nearly all actives have a fitted effect of over 60% in size
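Reporter derepression read as number of fluorescent GFP-positive objects, 20-120 um in size, counted by laser-scanning cytometer. Mouse LDR line with an epigenetically silenced CMV-GFP locus; compound incubation 30 h, 37 C.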
CCT modulator: High-Throughput Screening for Modulators of Cytosolic Chaperonin Activity. AID 651819, 2012. activity change, % (no concentration beside the values), hits read low. purified chaperonin ATPase assay, HTRF ADP detection, 30 min. 0.3% of 360,000 active; in the data active means activity change below about -30%; further: on the % scale 0 is the no-effect control and ±100 the full control effect
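Nucleotide hydrolysis assay: TRiC at 20–40 nM final (set by batch activity) with 10 uM ATP, 30 min at 37 °C, in presence of 76 uM compound. Detection by competitive ADP HTRF, 30 min ambient.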
uPA generation: qHTS for Inhibitors of Cell Surface uPA Generation | cell surface uPA generation assay, qHTS | 0.31% of 330,000 active | Potency, µM (titrated, usually from 38.3 µM), without a hit: at the top dose activity change, negative = inhibition, most hits filed as inhibitors; active means well fitted inhibition curve with a large enough effect; inconclusive means small, poorly fitted or top-dose-only effect; inactive means no such curve, though single readings can be large or run the other way; tested in mouse RAW 264.7 cells; further: potency means the concentration at half of the fitted maximal effect; on the % scale 0 is the no-effect control and ±100 the full control effect; nearly all actives have a fitted effect of over 55% in size
Akt phos inh: HTS Assay for Inhibitors of Akt Phophorylation: Primary Screen | Neuro2A IGF-stimulated pAkt S473 HTRF, 20 min; active compounds read low | activity change, % for hits at 50 µM | 0.32% of 360,000 active | AID 651550, 2012; in the data active means activity change below about -80%; inconclusive means mostly about -51% to -80%; further: on the % scale 0 is the no-effect control and ±100 the full control effect
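Single-point screen (50 µM final compound) in Neuro2A cells stimulated 20 min with 6 nM IGF at 37 deg C. After lysis, Ser473-phosphorylated Akt read by HTRF (ex 330 nm, em 615/665 nm) as the 665/615 ratio.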
* = called active by the depositor; [ ] = dose if it differs, or a comment. Unless noted, the call rests on the fitted dose curve; in most records, active means well fitted curve in the direction sought with a large enough effect; inconclusive means small, poorly fitted or top-dose-only effect, or another doubt; inactive means no such curve, though single readings can be large; an effect the other way counts as inactive or inconclusive.

For COc1ccc([C@H]2CC(=O)C=C(c3cc(C)ccc3F)C2)cc1 the results were MmCpn inh -1%, CCT modulator -2, uPA generation inconclusive and Akt phos inh inactive.
Screening CC(C)N(C(=O)Cn1c(-c2ccccc2Cl)nc2ccccc21)c1ccccc1 returned MmCpn inh 2%, MBNL1-CUG inh -5%, Epigenetic derep -1%, CCT modulator -55*, uPA generation 2% and Akt phos inh inactive.
[N-]=[N+]=CC(=O)C(c1ccccc1)(c1ccccc1)c1ccccc1 was read as MmCpn inh 0%, MBNL1-CUG inh -8%, Epigenetic derep 0%, CCT modulator -2, uPA generation 0% and Akt phos inh inactive.
`Oc1ccc2ccccc2c1CNc1ccc2ccccc2c1` gave CCT modulator -37*, uPA generation -4% and Akt phos inh inactive.
Cc1cc(C)cc(Nc2nc3ccccc3c(=O)[nH]2)c1 was read as MmCpn inh 2%, MBNL1-CUG inh -3%, Epigenetic derep 2%, CCT modulator 1, uPA generation 2% and Akt phos inh inactive.
For Cc1scc(C(=O)N/N=C/c2ccsc2)c1C the results were MmCpn inh 1%, MBNL1-CUG inh 3%[11.5 µM], Epigenetic derep -1%, CCT modulator 1, uPA generation 6.3µM* and Akt phos inh inactive.
`CCOc1ccc(/C=C2\SC(=O)N(CCNC(=O)C3COc4ccccc4O3)C2=O)cc1OC` (stereo not given) gave MmCpn inh 2%, Epigenetic derep 6%, CCT modulator -35*, uPA generation -11% and Akt phos inh inactive.
Screening Cc1ccc(Cn2nnc(C(=O)Nc3cccc(C)c3C)c2N)cc1 returned MmCpn inh 0%, MBNL1-CUG inh 0%, Epigenetic derep -1%, CCT modulator -5, uPA generation -3% and Akt phos inh -109%*.
Screening O=C(NCCCCc1ccccc1)C1CC(c2cccc([N+](=O)[O-])c2)=NO1 (stereo not given) returned MmCpn inh -1%, MBNL1-CUG inh inconclusive, Epigenetic derep -1%, CCT modulator -7, uPA generation -3% and Akt phos inh inactive.
For NC(=O)c1ccccc1NC(=O)Nc1cccc(Cl)c1 the results were MmCpn inh 1%, MBNL1-CUG inh -4%, Epigenetic derep 0%, CCT modulator -1, uPA generation -10% and Akt phos inh inactive.
COc1cccc(/C=N/NC(=O)c2cc(-c3ccc(C)cc3)n[nH]2)c1O was read as Epigenetic derep 4%.
Screening COc1ccc(NC(=O)Nc2cccc3c2O[C@@H](CN(C)CC2CCCCC2)[C@@H](C)CN([C@H](C)CO)C3=O)cc1 returned MmCpn inh 0%, CCT modulator -2, uPA generation -18% and Akt phos inh inactive.
Screening CC(C)OP(=O)(c1ccc(N(C)C)cc1)C(O)c1cccnc1 (stereo not given) returned MmCpn inh 1%, MBNL1-CUG inh 5%, Epigenetic derep -1%, CCT modulator -1, uPA generation 16% and Akt phos inh inactive.
`CCOC(=O)C1CCCN(S(=O)(=O)c2ccc3c(c2)CCN3C(=O)CC)C1` (stereo not given) gave Epigenetic derep 3%.
For COCCCn1c(=O)cc(C)[nH]c1=S the results were MmCpn inh 1%, MBNL1-CUG inh -11%, Epigenetic derep 0%, CCT modulator -39*, uPA generation 5% and Akt phos inh inactive.
